Screening results: PubChem BioAssay, Broad Institute
An excerpt weighted towards active compounds, which were near 2.2% of everything screened.
PGC1a acetyl inh: inhibitors of PGC1a acetylation signal, primary screen, cell-based, U2OS, AlphaScreen, inhibitor mode | AlphaScreen anti-acetyl-lysine; with virally co-expressed GCN5 acetyltransferase | inhibition, % at 15.6 µM | 0.17% of 350,000 active | AID 651687, 2012;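 active means every replicate shows inhibition of at least 40%; inconclusive means mean inhibition at least 40% but some replicate below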;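 further: 0% = neutral control wells and 100% = positive control wells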
PvdQ acylase: P. aeruginosa PvdQ acylase inhibitors, primary screen, biochemical, fluorescence, plate reader and imaging, single point; inhibition, % at 10 µM; 0.063% of 340,000 active; purified PvdQ acylase; in the data active means inhibition above about 30%, passing the limit was not always enough; inconclusive means no clear call, values can overlap the other calls;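 further: 0% = vehicle neutral wells and 100% = reference inhibitor wells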
DENV2 CPE: inhibitors of DENV2 cytopathic effect, primary screen, cell-based, plate reader, single concentration; DENV2-infected cells, cytopathic effect rescue; 1.7% of 350,000 active; CPE inhibition, % at 9.99 µM; in the data active means CPE inhibition above about 20%, passing the limit was not always enough; inconclusive means no clear call, values can overlap the other calls; tested in BHK-21 cells;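 further: 0% = median of neutral control wells and 100% = median of positive control wells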
C2C12 statin: suppressors of statin myotoxicity in C2C12 myotubes, primary screen, cell-based, single point, plate reader; C2C12 myotubes + simvastatin, ATP luminescence, 48 h; scaled: DMSO 0, geranylgeraniol control 100; rescue of ATP level, % at 7.49 µM; 0.78% of 330,000 active; AID 602340, 2012;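 active means mean ATP rescue above about 67%, or every replicate alone reaching that limit, limit read from the data, passing the limit was not always enough; inconclusive means no clear call, values can overlap the other calls; inactive means mean under the limit and some replicate under it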;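 further: myotubes were challenged with 10 µM simvastatin during compound exposure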
miR-122 sensor: miR-122 Renilla sensor signal increase in Huh7, primary screen, miR-122 inhibitor project, cell-based, single point, plate reader; AID 602342, 2012; Huh7 miR-122 Renilla luciferase sensor, 48 h; neutral wells = 0, positive control = 100; activation (reporter increase), % at 12.5 µM; 0.3% of 340,000 active;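 active means mean replicate activation score at least 90 and every replicate individually at or above 90; inconclusive means only one of the two criteria met; inactive means neither criterion met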;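 further: higher luciferase means less miR-122 activity so hits act as miR-122 inhibitors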
Numbers without * were called inactive; ? = inconclusive; . = no result given; ! = a repeat was not active; [ ] = another dose, or the depositor's remark.

SMILES	PGC1a acetyl inh	PvdQ acylase	DENV2 CPE	C2C12 statin	miR-122 sensor
O=C(O)C[C@@H]1C[C@H]2c3cc(NC(=O)NC4CCCC4)ccc3O[C@H]2[C@@H](CO)O1	1	.	9	0	0[16.7 µM]
Cc1noc(C)c1NC(=O)Nc1ccc2c(c1)CC(=O)N([C@H](C)CO)C[C@@H](C)[C@H](CN(C)C(=O)NC1CCCCC1)O2	6	.	-2	17	-4[16.7 µM]
C(=N\c1nccs1)/c1cccnc1	6	-4	.	112*	-3
CC1(C(=O)NCc2ccccc2)CN(S(C)(=O)=O)CC(=O)N1CCc1ccc(O)cc1 (stereo not given)	.	.	26*	.	.
Cc1cccc(C)c1NC(=O)C1(C)CSCC(=O)N1Cc1cccc(F)c1 (stereo not given)	.	.	-1	.	.
C[C@H](CO)N1C[C@H](C)[C@H](CN(C)Cc2cccc(F)c2)Oc2ncc(C3=CCCCC3)cc2C1=O	0	.	23*	.	.
CCS(=O)(=O)N1CCCCN2[C@H](CO)[C@H](c3ccc(-c4ccc(C#N)cc4)cc3)[C@@H]2C1	0	.	-1	-10	18[16.7 µM]
CCCCCNC(=O)c1nc(-c2c(F)cccc2F)oc1-c1ccccc1	.	.	-3	.	.
Cc1ccc(-c2nnc(Nc3ccccc3)c3ccccc23)cc1S(=O)(=O)NCC1CCCO1 (stereo not given)	-120	-5	.	-13	127*
CC(C)NC(=O)N(C)C[C@@H]1OCCCC[C@@H](C)Oc2ccc(NC(=O)Nc3ccc(F)cc3)cc2C(=O)N([C@H](C)CO)C[C@@H]1C	9	.	48*!	0	11[16.7 µM]
O=C(NC1CCCC1)c1nc(-c2c(F)cccc2F)oc1-c1ccccc1	.	.	22*	.	.
CN(C)C(=O)c1cccc(-c2ccc3c(c2)[C@@H]2[C@@H](CCN2S(=O)(=O)c2cn(C)cn2)[C@H](CO)N3)c1	-1	.	4	-15	-5[16.7 µM]
O=C(C[C@H]1CC[C@H]2[C@@H](COC[C@@H](O)CN2C(=O)c2ccc(F)cc2)O1)NCCCN1CCOCC1	-8	.	20*	-7	8[16.7 µM]
CCCC#Cc1ccc([C@@H]2[C@@H](CO)N3C(=O)CN(S(=O)(=O)c4ccccc4C)C[C@H]23)cc1	4	.	-4	.	.
Cc1ccc(-c2nc(CSCC(=O)NCCN3CCN(Cc4ccccc4)CC3)c(C)o2)cc1	.	10	.	-7	170*
CC(=O)N1CCSc2ccc(S(=O)(=O)NCCc3ccc(C)cc3)cc21	5	-13	2	0	86
COc1ccc(NC(=O)N[C@@H]2CC[C@@H](CC(=O)NC3CCCCC3)O[C@H]2CO)cc1	18	.	-7	-3	.
CCOc1cc(N2CCOCC2)c(OCC)cc1NC(=O)CN1C(=O)NC2(CCc3ccccc32)C1=O (stereo not given)	-9	-16	.	89*	-12
C/C=C/c1ccc(C2[C@H]3CNC[C@@H]2N3C(=O)NCCC)cc1 (stereo not given in full)	9	.	25*!	.	.
C[C@@H]1CN([C@@H](C)CO)C(=O)c2ccccc2-c2ccccc2CO[C@@H]1CN(C)Cc1ccccc1C(F)(F)F	-22	.	-3	.	.
CC1CCN(C(=O)c2ccc(NC(=O)c3cccs3)cc2)CC1	.	-14	-5	-12	.
C[C@H]1CN([C@@H](C)CO)C(=O)Cc2cc(NC(=O)Nc3cccc4ccccc34)ccc2O[C@H]1CN(C)Cc1ccc(C(F)(F)F)cc1	-4	.	33*	-32	-7[16.7 µM]
C/C(=N\NC(=O)c1ccc(Cn2cc([N+](=O)[O-])cn2)o1)c1cccc(NC(=O)C(C)C)c1	.	2	28*	.	.
CN(C)CC#Cc1ccc([C@H]2[C@@H](CO)N3C(=O)CN(C(=O)c4cccnc4)C[C@H]23)cc1	4	.	-1	.	.
